The record followed here is PubChem BioAssay AID1851 (National Center for Advancing Translational Sciences (NCATS), 2009).

Out of some 16,000 compounds screened, about 5,700 (36%) were called active. Another 24% or so got no clear call; they are omitted. Calls come from the whole dose curve; as a rule, active = well fitted curve in the direction sought with a large enough effect; inconclusive = small, poorly fitted or top-dose-only effect, or effect the other way; inactive = no such curve, though single readings can be large or run the other way. This is one part of the list.
% is set by controls: 0 for no effect and ±100 for the full control effect.

The target in the assay is Cytochrome P450 1A2 (Homo sapiens) (UniProt P05177). Nature of the assay: Cytochrome panel assay with activity outcomes. The settings on record: recombinant CYP, pro-luciferin dealkylation, luminescence, p450-cyp1a2; series mostly up to 57.1 µM.
Sequence of Cytochrome P450 1A2 (Homo sapiens) (P05177 whole entry, looked up): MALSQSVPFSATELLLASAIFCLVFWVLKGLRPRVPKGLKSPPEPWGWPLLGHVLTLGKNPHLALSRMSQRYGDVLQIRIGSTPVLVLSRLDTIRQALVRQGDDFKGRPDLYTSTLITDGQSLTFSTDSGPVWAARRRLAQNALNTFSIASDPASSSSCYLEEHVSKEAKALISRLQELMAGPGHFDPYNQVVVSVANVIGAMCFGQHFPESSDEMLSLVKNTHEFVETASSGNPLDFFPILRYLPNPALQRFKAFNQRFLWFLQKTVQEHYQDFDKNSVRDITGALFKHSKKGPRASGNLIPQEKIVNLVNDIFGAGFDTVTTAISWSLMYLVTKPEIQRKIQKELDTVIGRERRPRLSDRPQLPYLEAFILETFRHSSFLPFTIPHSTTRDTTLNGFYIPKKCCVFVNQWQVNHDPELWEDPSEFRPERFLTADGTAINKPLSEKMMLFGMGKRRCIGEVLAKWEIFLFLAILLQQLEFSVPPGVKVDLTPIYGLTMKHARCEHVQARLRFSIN
`CCOC(=O)N/N=C/c1ccc(F)cc1`: the AC50 (commonly the concentration at which the activity in the assay is half-maximal) was 11.2 µM (active).

As for `O=C(c1cc(C(F)(F)F)cc(C(F)(F)F)c1)N1CCC2(CC1)CCN(c1ncccn1)CC2`, the AC50 entry is “inactive”. On to `COc1ccccc1CN1CCC2(CCNCC2)CC1`, for which the AC50 result is “inactive”. As to `COC(=O)[C@H](C)NC(=O)[C@@H](C)CO`, the activity, negative = inhibition is -7.75% [at 11.4 µM] (inactive).

Regarding `CN(C)C(=O)c1ccc(-c2ccc3ncnc(NCc4ccccc4)c3c2)cc1`, the AC50 is 15.8 µM (active). Still for that read-out and setting: in the case of `O=C(c1ccncc1)N1CCC2(CCCN(Cc3ccccc3)C2)CC1` it was “inactive”; in that of `CCn1c(CC(=O)Nc2ccc(C)cc2)nnc1SCC(=O)Nc1nc(C)cs1`, “inactive”; in that of `Cc1c(C)n(C)c2ccc(C(=O)Nc3cccc4ccccc34)cc12`, 2 µM (active). Consider `CCN1C(=O)[C@H]2[C@@H]3[C@H](O)C=CC(=O)[C@H]3CC[C@H]2C1=O`, for which the activity, negative = inhibition was -16.7% [at 11.4 µM] (inactive). Consider `C[N+](C)(C)CC(=O)O`, for which the AC50 result is “inactive”. Turning to `CCN(CC)S(=O)(=O)N1CCC(C(=O)NCc2ccc(C)cc2)CC1`, the AC50 result is “inactive”.

`Cl/C(=C\n1cncn1)c1ccc(Cl)cc1Cl`: the AC50 is 0.0631 µM (active). On the same count and under the same terms, in the case of `CN1CCC[C@@H](CC2c3ccccc3Sc3ccccc32)C1` it was “inactive”; in that of `Cc1ccccc1-c1nccc(NCc2cccs2)n1`, 0.501 µM (active); in that of `COc1cc2nc(SCc3ccc(Cl)cc3Cl)n(Cc3cccs3)c(=N)c2cc1OC`, 5.01 µM (active).

`CCN1CCN(CCCNC(=O)C(NC(=O)C2CCC(C)CC2)C(C)C)CC1` (stereo not given): the AC50 result was “inactive”. On to `CC(C)(C)N1C(=O)[C@@H]2[C@H]3C(=CC[C@H]2C1=O)C(=O)[C@H]1O[C@H]1[C@H]3O`, for which the activity, negative = inhibition is -0.944% [at 11.4 µM] (inactive). `O=C(CSc1nc2ccccc2s1)Nc1nccs1`: the AC50 is 2.24 µM (active). As for `CC(=O)N1c2c(cc(Br)cc2S(=O)(=O)NCC2COc3ccccc3O2)CC1C` (stereo not given), the AC50 is 3.16 µM (active). On to `CN[C@@H]1NC(=O)c2ccccc2N1Cc1ccc(F)cc1`, for which the activity, negative = inhibition was -7.56% [at 2.29 µM] (inactive). In the case of `Cc1noc(C)c1-c1cc(Nc2ccc(F)cc2)ncn1`, the AC50 is 0.501 µM (active).

In the case of `CC(=O)[C@H]1CC[C@@H]2[C@H]3CC=C4C[C@@H](O)CC[C@]4(C)[C@H]3CC[C@]12C`, the AC50 entry was “inactive”. Regarding `COc1cccc(OC)c1C(=O)NC(=S)N1CCN(c2ccc(C(F)(F)F)cc2[N+](=O)[O-])CC1`, the AC50 entry is “inactive”. The same measure, in the same setting: in the case of `COc1ccccc1C(=O)NC(=S)N1CCCc2ccccc21` it was 2.24 µM (active). As for `Cc1cc(NC(=O)C2CCCC2)n(-c2nc3ccccc3[nH]2)n1`, the AC50 was 2.82 µM (active). The same measure, in the same setting: the value for `CCN(CC(=O)NCc1cccs1)S(=O)(=O)c1ccc(C(C)C)cc1` was “inactive”; that for `COc1ccccc1CCn1c(=O)c(-c2ccccc2)nc2cncnc21` was 1 µM (active); that for `O=C(Nc1ccc2c(c1)OCCO2)c1cccc2nc3ccccc3nc12` was 2 µM (active). Consider `C/C(=C\c1ccc(Cl)cc1)C(C)(C)C(=O)O`, for which the activity, negative = inhibition is -17.1% [at 11.4 µM] (inactive). In the case of `CC(=O)N1CCc2cc(Br)cc(S(=O)(=O)N3CCN(C(=O)c4ccco4)CC3)c21`, the AC50 entry is “inactive”. In the case of `CCOc1ccc(/C=C/C(=O)Nc2ccc(OC)cc2[N+](=O)[O-])cc1`, the AC50 result was “inactive”. The same measure, in the same setting: in the case of `COc1ccc(C(=O)NC2(C(F)(F)F)C(=O)Nc3c2c(=O)[nH]c(=O)n3CCc2ccc(OC)c(OC)c2)cc1` (stereo not given) it was “inactive”; in that of `Cc1ccc2cc(C(=O)O)c(C)nc2c1`, “inactive”.

For `Cc1ccn2c(NC(=O)c3ccccc3)c(-c3cccs3)nc2c1`, the AC50 is 22.4 µM (active).

Consider `CCOC(=O)c1nn(-c2ccccc2)c(-c2ccccc2)c1C(=O)c1ccccc1`, for which the AC50 entry is “inactive”. For `O=c1c(-c2ccc(F)cc2)nc2cnc(N3CCOCC3)nc2n1C1CC1`, the AC50 entry is “inactive”. For `Cc1ccc(NC(=O)C2CCN(S(=O)(=O)c3c(C)n[nH]c3C)CC2)nc1`, the AC50 result was “inactive”. Still for that read-out and setting: the value for `Cc1ccc(S(=O)(=O)N2CCN(Cc3ccccc3C(F)(F)F)CC2)cc1` was “inactive”; that for `NC(=O)c1cc[n+](CC2=C(C(=O)O)N3C(=O)[C@@H](NC(=O)[C@H](c4ccccc4)S(=O)(=O)[O-])[C@@H]3SC2)cc1` was “inactive”; that for `C=CCNC(=S)N/N=C/c1ccc(-c2cc(Cl)ccc2Cl)o1` was 0.112 µM (active). The same measure, in the same setting: the value for `CN(C)C(=O)c1ccc(-c2nccc(Nc3ccc(F)cc3)n2)cc1` was 6.31 µM (active); that for `CC(C)(C)c1ccc(COC(=O)CNC(=O)CNC(=O)Cc2ccccc2)cc1` was “inactive”. `CCn1c(C)nc2cc(S(=O)(=O)C(F)F)ccc21`: the AC50 was 5.01 µM (active). Same read-out and setting: in the case of `CCCCNC(=O)NS(=O)(=O)c1ccc(C)cc1` it was “inactive”; in that of `COC(=O)[C@@]1(Cc2ccc(F)cc2)[C@@H]2C(=CC(=O)[C@H]2CC(=O)C(=O)N2CCCC2)CN1C(=O)c1ccccc1`, “inactive”. The same measure, in the same setting: in the case of `CN(C)Cc1ccccc1-c1cc(NCc2cccs2)ncn1` it was 25.1 µM (active). Still for that read-out and setting: the value for `CC1(C)Oc2ccc(NC(=O)c3ccco3)cc2O1` was 5.01 µM (active); that for `CC1CCN(S(=O)(=O)c2ccc3c(c2)C(=NO)c2cc(S(=O)(=O)N4CCC(C)CC4)ccc2-3)CC1` was “inactive”; that for `CCCCCc1nc2c(C#N)c(-c3ccc(Cl)cc3)ccn2n1` was 8.91 µM (active).

Regarding `O=C(O)c1nc2nc(Cl)c(Cl)nc2[nH]1`, the activity, negative = inhibition is -18.2% [at 11.4 µM] (inactive). Turning to `NS(=O)(=O)c1cc2c(cc1Cl)N[C@@H](C(Cl)Cl)NS2(=O)=O`, the activity, negative = inhibition is 1.35% [at 25.6 µM] (inactive). Take `Cc1cc(Nc2ccc(Cl)cc2)nc(N)n1`: the AC50 is 10 µM (active). `N#C[C@H]1CN[C@H](N)N[C@@H]1N`: the activity, negative = inhibition was -11.6% [at 2.29 µM] (inactive). In the case of `O=C1OCCC=C1[C@@H](O)CCc1ccccc1`, the activity, negative = inhibition is -0.0227% [at 11.4 µM] (inactive). Turning to `O=C(NC(NCc1ccccc1)C(Cl)(Cl)Cl)c1cccnc1` (stereo not given), the AC50 entry was “inactive”. The same measure, in the same setting: the value for `C[C@@H](C(=O)Nc1ccc2ccccc2c1)[C@H]1C[C@]1(C)[C@H](NC(=O)Oc1ccc(F)cc1)c1ccccc1` was “inactive”; that for `COC(=O)[C@@]1(Cc2ccccc2)[C@H]2c3cc(C(=O)N4CCCC4)n(Cc4ccc(OC)c(OC)c4)c3C[C@H]2CN1C(=O)c1ccccc1` was “inactive”; that for `O=C(OCCNC(=O)c1ccc2ccccc2n1)c1ccc(F)cc1` was 1.12 µM (active). Still for that read-out and setting: the value for `Cc1ccc(Sc2nc(-c3ccccc3)ccc2C#N)cc1` was 2.82 µM (active); that for `COC(=O)N1CCC2(CCCN(Cc3cc(C(F)(F)F)cc(C(F)(F)F)c3)C2)CC1` was “inactive”. The same measure, in the same setting: the value for `CCCC/C=C/C(NC(=O)Oc1cccc(C(F)(F)F)c1)c1ccccc1` (stereo not given) was 2.51 µM (active); that for `Cc1ccc(C2CC(=O)c3cnc(N4CCc5ccccc5C4)nc3C2)cc1` (stereo not given) was “inactive”; that for `O=C(O)[C@@H]1C[C@@H](C(=O)O)N1` was 31.6 µM (active). Consider `COC(=O)c1ccc(NC(=O)Cn2nc(-c3ccncc3)nc2SCC(=O)Nc2nccs2)cc1`, for which the AC50 is 11.2 µM (active). Consider `CCCCOc1ccc(C(=O)NCc2ccco2)cc1`, for which the AC50 was 1.26 µM (active).

Consider `Cc1nc2sccc2c(=O)n1-c1cccc(Cl)c1`, for which the AC50 was 11.2 µM (active). `CCCCC[C@H](O)c1cccc(OCc2ccc3ccccc3n2)c1`: the AC50 is 0.794 µM (active). Still for that read-out and setting: the value for `Cc1cccc(NC(=O)C23CCC(C)(C2Br)C3(C)C)c1` (stereo not given) was 15.8 µM (active). Same read-out and setting: the value for `O=C(c1ccncc1)N1CCC2(CCN(Cc3nccs3)CC2)CC1` was “inactive”; that for `COc1cccc(C2=NOC(C(=O)NCCN3CCOCC3)C2)c1` (stereo not given) was “inactive”. On to `Cc1cc(C)n(C(=O)c2cc3ccccc3c(=O)o2)n1`, for which the AC50 was 7.08 µM (active). In the case of `CCNc1nc(Sc2ccc(C)cc2)cc(C(F)(F)F)n1`, the AC50 was 3.16 µM (active). Turning to `O=C(O)CC12C[C@H]3C[C@@H](CC(O)(C3)C1)C2`, the activity, negative = inhibition was -11.2% [at 11.4 µM] (inactive).

On to `Cc1ccc(C)c(NC(=O)Cn2c([N+](=O)[O-])cnc2C)c1`, for which the AC50 result was “inactive”. On to `O=C1Nc2ccc([N+](=O)[O-])cc2C1(O)N1CCCCCC1` (stereo not given), for which the AC50 result was “inactive”. For `O=c1c(-c2cccs2)nc2cncnc2n1-c1ccccc1`, the AC50 was 12.6 µM (active).

Take `CC(=O)N1CCC2(CC1)CN(c1ccccc1)C2`: the AC50 result is “inactive”. On the same count and under the same terms, the value for `Oc1oc(-c2ccccc2)nc1C=Nc1ccccc1` was 0.316 µM (active); that for `COCCn1c(=O)c(CCc2ccccc2)nc2cnc(Oc3ccc(OC)cc3)nc21` was 15.8 µM (active).

As to `O=C(Nc1nnc(SCc2ccc(Cl)cc2Cl)s1)C1COc2ccccc2O1` (stereo not given), the AC50 result was “inactive”.

With `Cc1c(NC(=S)N/N=C/c2ccc(O)cc2)c(=O)n(-c2ccccc2)n1C`, the AC50 entry was “inactive”.

Take `N#Cc1cc(N)ccc1Sc1ccc(Cl)cc1`: the AC50 was 1.78 µM (active). Same read-out and setting: in the case of `FC(F)(F)c1cc(-c2ccco2)nc(NCc2cccs2)n1` it was 0.158 µM (active); in that of `CN1CCN(c2nc(-c3cccnc3)nc3ccccc23)CC1`, 3.16 µM (active). Consider `COc1ccc(Cc2nnc(NC(=O)c3cccc([N+](=O)[O-])c3C)s2)cc1`, for which the AC50 entry was “inactive”.

In the case of `COc1ccc(Oc2ncc3nc(-c4cccs4)c(=O)n(Cc4cccc(OC)c4)c3n2)cc1`, the AC50 entry was “inactive”. On to `Cc1ccc(C(=O)Nc2cc(Cl)ccc2OC(=O)c2ccc(C)cc2)cc1`, for which the AC50 was 10 µM (active).

Take `Cc1noc(C)c1-c1cncnc1N(C)Cc1ccco1`: the AC50 result is “inactive”. On the same count and under the same terms, in the case of `c1ccc(CNc2ncncc2-c2ccc3c(c2)OCO3)cc1` it was 0.126 µM (active); in that of `CCc1noc(N)c1C(=O)Nc1ccc(F)c(Cl)c1`, 4.47 µM (active).

As for `COc1ccc2c(c1)-c1ccccc1S(=O)(=O)N2C(C)=O`, the AC50 is 20 µM (active). Still for that read-out and setting: in the case of `ON(CCc1ccccn1)Cc1ccccc1` it was 2.51 µM (active). With `COc1ccc(-c2coc3cc4oc(=O)cc(C)c4cc23)cc1F`, the half-maximal activity concentration (AC50) is 2 µM (active). On the same count and under the same terms, the value for `O=C(NC1CCCC1)C(c1ccc(F)cc1)N(Cc1ccc(F)cc1)C(=O)c1ccn[nH]1` (stereo not given) was “inactive”. On the same count and under the same terms, the value for `COc1cccc(-c2nc(N(C)C)c3ccccc3n2)c1` was 0.251 µM (active); that for `COC(=O)c1c(NC(=O)c2ccco2)sc2c1CCC2` was 0.891 µM (active); that for `CSc1nc2ccccc2cc1/C=C(\C#N)c1ccccc1` was 2.82 µM (active).

For `COc1cccc(Cn2c(=O)c(-c3cccc(C#N)c3)nc3cnc(Nc4ccccc4)nc32)c1`, the AC50 result is “inactive”. For `Cc1c(C=O)c2ccccn2c1C(=O)c1ccncc1`, the AC50 is 1.12 µM (active). Turning to `COc1ccc(/C=N/NC(=O)c2cc(-c3ccc(C)cc3C)nc3ccccc23)cc1COC(C)=O`, the AC50 entry was “inactive”.
